# According to ChEMBL document CHEMBL1961873, “Compounds: GSK PKIS; Assays: Nanosyn kinase panel” (2012):
# How the values were obtained:
# [1] = molecular target: RAC-alpha serine/threonine-protein kinase (Homo sapiens) (UniProt P31749); details: at 0.1 µM
# [2] = molecular target: RAC-alpha serine/threonine-protein kinase (Homo sapiens) (UniProt P31749); details: at 1 µM
# [3] = molecular target: RAC-beta serine/threonine-protein kinase (Homo sapiens) (UniProt P31751); details: at 0.1 µM
# [4] = molecular target: RAC-beta serine/threonine-protein kinase (Homo sapiens) (UniProt P31751); details: at 1 µM
# [5] = molecular target: RAC-gamma serine/threonine-protein kinase (Homo sapiens) (UniProt Q9Y243); details: at 0.1 µM
# Chain of RAC-gamma serine/threonine-protein kinase (Homo sapiens) (Q9Y243 whole entry): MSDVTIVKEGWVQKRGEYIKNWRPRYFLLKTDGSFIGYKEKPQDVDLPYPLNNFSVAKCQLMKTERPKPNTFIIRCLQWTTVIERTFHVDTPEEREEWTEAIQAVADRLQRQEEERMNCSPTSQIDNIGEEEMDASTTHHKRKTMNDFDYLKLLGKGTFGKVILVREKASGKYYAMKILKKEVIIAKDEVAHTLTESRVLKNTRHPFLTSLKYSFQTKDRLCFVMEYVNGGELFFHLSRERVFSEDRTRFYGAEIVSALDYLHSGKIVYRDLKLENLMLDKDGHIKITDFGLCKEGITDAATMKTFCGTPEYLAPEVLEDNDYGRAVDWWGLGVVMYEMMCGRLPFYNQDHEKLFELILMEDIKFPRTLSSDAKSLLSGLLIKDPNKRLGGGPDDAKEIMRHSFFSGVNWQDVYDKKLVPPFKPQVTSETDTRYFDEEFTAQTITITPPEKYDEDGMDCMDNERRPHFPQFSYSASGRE
# [6] = molecular target: RAC-gamma serine/threonine-protein kinase (Homo sapiens) (UniProt Q9Y243); details: at 1 µM
# [7] = molecular target: G protein-coupled receptor kinase 6 (Homo sapiens) (UniProt P43250); details: at 0.1 µM
# [8] = molecular target: G protein-coupled receptor kinase 6 (Homo sapiens) (UniProt P43250); details: at 1 µM
# [9] = molecular target: Rhodopsin kinase GRK7 (Homo sapiens) (UniProt Q8WTQ7); details: at 0.1 µM
# [10] = molecular target: Rhodopsin kinase GRK7 (Homo sapiens) (UniProt Q8WTQ7); details: at 1 µM
# [11] = molecular target: Serine/threonine-protein kinase MRCK alpha (Homo sapiens) (UniProt Q5VT25); details: at 0.1 µM
# [12] = molecular target: Serine/threonine-protein kinase MRCK alpha (Homo sapiens) (UniProt Q5VT25); details: at 1 µM
# [13] = molecular target: Serine/threonine-protein kinase MRCK beta (Homo sapiens) (UniProt Q9Y5S2); details: at 0.1 µM
# [14] = molecular target: Serine/threonine-protein kinase MRCK beta (Homo sapiens) (UniProt Q9Y5S2); details: at 1 µM
# [15] = molecular target: Ribosomal protein S6 kinase alpha-5 (Homo sapiens) (UniProt O75582); details: at 0.1 µM
# [16] = molecular target: Ribosomal protein S6 kinase alpha-5 (Homo sapiens) (UniProt O75582); details: at 1 µM
# [17] = molecular target: Ribosomal protein S6 kinase alpha-4 (Homo sapiens) (UniProt O75676); details: at 0.1 µM
# Chain of Ribosomal protein S6 kinase alpha-4 (Homo sapiens) (O75676 whole entry, looked up): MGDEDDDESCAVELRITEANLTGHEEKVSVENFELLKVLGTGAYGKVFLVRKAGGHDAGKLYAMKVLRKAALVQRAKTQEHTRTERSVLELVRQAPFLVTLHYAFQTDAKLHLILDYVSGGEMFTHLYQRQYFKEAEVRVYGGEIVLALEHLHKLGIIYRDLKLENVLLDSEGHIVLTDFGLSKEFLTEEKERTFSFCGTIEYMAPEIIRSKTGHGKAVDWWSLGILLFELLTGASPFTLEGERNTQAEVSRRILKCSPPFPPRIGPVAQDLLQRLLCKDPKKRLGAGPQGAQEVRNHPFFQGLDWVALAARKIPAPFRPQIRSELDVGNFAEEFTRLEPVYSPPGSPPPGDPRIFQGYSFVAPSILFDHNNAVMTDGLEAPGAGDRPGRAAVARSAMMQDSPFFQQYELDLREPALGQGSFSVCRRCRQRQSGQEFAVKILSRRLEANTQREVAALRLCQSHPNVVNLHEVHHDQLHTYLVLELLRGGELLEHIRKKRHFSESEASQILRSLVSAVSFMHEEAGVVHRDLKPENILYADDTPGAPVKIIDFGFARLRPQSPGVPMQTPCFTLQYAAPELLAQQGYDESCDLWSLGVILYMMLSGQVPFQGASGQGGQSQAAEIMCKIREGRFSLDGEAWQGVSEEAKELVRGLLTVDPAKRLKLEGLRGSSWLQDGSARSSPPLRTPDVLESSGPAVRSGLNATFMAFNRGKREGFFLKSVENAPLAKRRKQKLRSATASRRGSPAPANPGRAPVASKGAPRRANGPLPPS
# [18] = molecular target: Ribosomal protein S6 kinase alpha-4 (Homo sapiens) (UniProt O75676); details: at 1 µM
# [19] = molecular target: Ribosomal protein S6 kinase beta-1 (Homo sapiens) (UniProt P23443); details: at 0.1 µM
# [20] = molecular target: Ribosomal protein S6 kinase beta-1 (Homo sapiens) (UniProt P23443); details: at 1 µM
# [21] = molecular target: 3-phosphoinositide-dependent protein kinase 1 (Homo sapiens) (UniProt O15530); details: at 0.1 µM;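 further: values are mean inhibition of PDK1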
# [22] = molecular target: cAMP-dependent protein kinase catalytic subunit alpha (Homo sapiens) (UniProt P17612); details: at 0.1 µM
# [23] = molecular target: cAMP-dependent protein kinase catalytic subunit alpha (Homo sapiens) (UniProt P17612); details: at 1 µM
# [24] = molecular target: Protein kinase C alpha type (Homo sapiens) (UniProt P17252); details: at 0.1 µM
# [25] = molecular target: Protein kinase C alpha type (Homo sapiens) (UniProt P17252); details: at 1 µM
# [26] = molecular target: Protein kinase C beta type (Homo sapiens) (UniProt P05771); details: at 0.1 µM
# Chain of Protein kinase C beta type (Homo sapiens) (P05771 2-671 limits assumed): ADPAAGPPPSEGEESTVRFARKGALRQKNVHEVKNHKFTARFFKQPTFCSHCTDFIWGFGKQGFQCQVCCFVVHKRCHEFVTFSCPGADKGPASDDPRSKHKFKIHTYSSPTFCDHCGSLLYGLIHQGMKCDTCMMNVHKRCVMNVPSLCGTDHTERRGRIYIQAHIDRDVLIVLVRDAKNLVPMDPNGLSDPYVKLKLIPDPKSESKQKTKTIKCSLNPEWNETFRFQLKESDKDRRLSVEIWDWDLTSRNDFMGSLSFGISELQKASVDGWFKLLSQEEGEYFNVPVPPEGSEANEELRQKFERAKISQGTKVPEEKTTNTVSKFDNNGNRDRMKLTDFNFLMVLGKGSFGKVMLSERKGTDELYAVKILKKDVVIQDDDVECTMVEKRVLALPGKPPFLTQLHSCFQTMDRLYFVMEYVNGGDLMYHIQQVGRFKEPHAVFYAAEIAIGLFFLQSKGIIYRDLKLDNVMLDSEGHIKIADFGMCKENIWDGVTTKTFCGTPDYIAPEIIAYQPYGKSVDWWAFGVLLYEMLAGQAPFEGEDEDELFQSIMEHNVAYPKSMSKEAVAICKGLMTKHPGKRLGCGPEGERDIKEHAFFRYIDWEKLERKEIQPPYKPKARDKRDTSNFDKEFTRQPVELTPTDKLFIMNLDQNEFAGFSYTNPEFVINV
# [27] = molecular target: Protein kinase C beta type (Homo sapiens) (UniProt P05771); details: at 1 µM
# [28] = molecular target: Protein kinase C eta type (Homo sapiens) (UniProt P24723); details: at 0.1 µM
# [29] = molecular target: Protein kinase C eta type (Homo sapiens) (UniProt P24723); details: at 1 µM
# [30] = molecular target: Protein kinase C gamma type (Homo sapiens) (UniProt P05129); details: at 0.1 µM
# [31] = molecular target: Protein kinase C gamma type (Homo sapiens) (UniProt P05129); details: at 1 µM
# [32] = molecular target: Protein kinase C iota type (Homo sapiens) (UniProt P41743); details: at 0.1 µM
# [33] = molecular target: Protein kinase C iota type (Homo sapiens) (UniProt P41743); details: at 1 µM
# [34] = molecular target: Protein kinase C theta type (Homo sapiens) (UniProt Q04759); details: at 0.1 µM
# [35] = molecular target: Protein kinase C theta type (Homo sapiens) (UniProt Q04759); details: at 1 µM
# [36] = molecular target: Protein kinase C beta type (Homo sapiens) (UniProt P05771); details: at 0.1 µM; remark: listed apart in the source
# [37] = molecular target: Protein kinase C beta type (Homo sapiens) (UniProt P05771); details: at 1 µM; remark: listed apart in the source
# [38] = molecular target: Serine/threonine-protein kinase D1 (Homo sapiens) (UniProt Q15139); details: at 0.1 µM
# Chain of Serine/threonine-protein kinase D1 (Homo sapiens) (Q15139 whole entry): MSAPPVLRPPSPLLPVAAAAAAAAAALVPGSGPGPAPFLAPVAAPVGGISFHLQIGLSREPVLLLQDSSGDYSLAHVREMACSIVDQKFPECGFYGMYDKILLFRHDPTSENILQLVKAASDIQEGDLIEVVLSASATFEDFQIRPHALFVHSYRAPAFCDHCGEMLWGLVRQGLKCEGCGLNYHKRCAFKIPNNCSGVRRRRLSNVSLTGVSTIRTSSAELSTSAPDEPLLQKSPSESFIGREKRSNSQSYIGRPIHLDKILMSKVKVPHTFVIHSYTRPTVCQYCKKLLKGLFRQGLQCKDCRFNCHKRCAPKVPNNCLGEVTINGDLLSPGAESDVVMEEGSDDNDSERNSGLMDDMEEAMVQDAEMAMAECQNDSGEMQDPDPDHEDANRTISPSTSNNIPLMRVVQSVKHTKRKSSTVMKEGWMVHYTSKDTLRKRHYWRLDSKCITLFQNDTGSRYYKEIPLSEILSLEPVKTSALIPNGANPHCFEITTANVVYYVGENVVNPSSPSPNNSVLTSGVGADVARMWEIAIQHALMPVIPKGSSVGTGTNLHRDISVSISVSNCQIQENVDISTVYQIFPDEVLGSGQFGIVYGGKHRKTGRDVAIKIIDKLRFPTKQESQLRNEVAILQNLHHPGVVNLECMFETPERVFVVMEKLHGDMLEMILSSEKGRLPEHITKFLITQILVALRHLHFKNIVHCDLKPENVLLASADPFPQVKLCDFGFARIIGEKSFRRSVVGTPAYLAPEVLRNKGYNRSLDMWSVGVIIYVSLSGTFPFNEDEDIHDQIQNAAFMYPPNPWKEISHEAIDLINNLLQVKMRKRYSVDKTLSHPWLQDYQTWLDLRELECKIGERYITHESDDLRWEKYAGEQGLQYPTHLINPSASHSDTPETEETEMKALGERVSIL
# [39] = molecular target: Serine/threonine-protein kinase D1 (Homo sapiens) (UniProt Q15139); details: at 1 µM
# [40] = molecular target: Serine/threonine-protein kinase D2 (Homo sapiens) (UniProt Q9BZL6); details: at 0.1 µM
# [41] = molecular target: Serine/threonine-protein kinase D2 (Homo sapiens) (UniProt Q9BZL6); details: at 1 µM
# [42] = molecular target: Serine/threonine-protein kinase D3 (Homo sapiens) (UniProt O94806); details: at 0.1 µM
# Chain of Serine/threonine-protein kinase D3 (Homo sapiens) (O94806 whole entry): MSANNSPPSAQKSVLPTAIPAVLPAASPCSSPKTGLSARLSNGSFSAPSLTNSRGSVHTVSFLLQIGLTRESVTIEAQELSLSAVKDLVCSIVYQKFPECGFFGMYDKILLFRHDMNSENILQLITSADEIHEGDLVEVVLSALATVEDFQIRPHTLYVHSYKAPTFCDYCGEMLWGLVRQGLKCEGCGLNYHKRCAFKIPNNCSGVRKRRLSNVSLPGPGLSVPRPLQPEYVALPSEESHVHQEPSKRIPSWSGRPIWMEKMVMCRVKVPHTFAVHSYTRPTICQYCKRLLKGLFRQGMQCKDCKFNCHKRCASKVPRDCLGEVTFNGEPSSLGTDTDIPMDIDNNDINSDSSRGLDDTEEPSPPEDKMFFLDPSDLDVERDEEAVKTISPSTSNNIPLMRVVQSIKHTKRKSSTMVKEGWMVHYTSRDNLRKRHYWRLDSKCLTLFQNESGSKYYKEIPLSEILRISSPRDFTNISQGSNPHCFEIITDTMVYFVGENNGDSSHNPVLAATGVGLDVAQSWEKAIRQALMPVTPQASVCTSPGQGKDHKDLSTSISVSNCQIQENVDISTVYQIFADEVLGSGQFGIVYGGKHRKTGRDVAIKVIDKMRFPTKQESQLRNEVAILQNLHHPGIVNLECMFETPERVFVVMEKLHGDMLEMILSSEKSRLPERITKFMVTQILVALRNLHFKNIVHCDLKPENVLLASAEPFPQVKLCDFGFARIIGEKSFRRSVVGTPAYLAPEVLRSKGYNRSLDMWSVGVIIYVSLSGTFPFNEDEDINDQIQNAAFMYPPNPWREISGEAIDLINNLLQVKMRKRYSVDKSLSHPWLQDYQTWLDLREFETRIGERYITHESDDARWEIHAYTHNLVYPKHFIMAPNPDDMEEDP
# [43] = molecular target: Serine/threonine-protein kinase D3 (Homo sapiens) (UniProt O94806); details: at 1 µM
# [44] = molecular target: cGMP-dependent protein kinase 1 (Homo sapiens) (UniProt Q13976); details: at 0.1 µM
# Chain of cGMP-dependent protein kinase 1 (Homo sapiens) (Q13976 whole entry): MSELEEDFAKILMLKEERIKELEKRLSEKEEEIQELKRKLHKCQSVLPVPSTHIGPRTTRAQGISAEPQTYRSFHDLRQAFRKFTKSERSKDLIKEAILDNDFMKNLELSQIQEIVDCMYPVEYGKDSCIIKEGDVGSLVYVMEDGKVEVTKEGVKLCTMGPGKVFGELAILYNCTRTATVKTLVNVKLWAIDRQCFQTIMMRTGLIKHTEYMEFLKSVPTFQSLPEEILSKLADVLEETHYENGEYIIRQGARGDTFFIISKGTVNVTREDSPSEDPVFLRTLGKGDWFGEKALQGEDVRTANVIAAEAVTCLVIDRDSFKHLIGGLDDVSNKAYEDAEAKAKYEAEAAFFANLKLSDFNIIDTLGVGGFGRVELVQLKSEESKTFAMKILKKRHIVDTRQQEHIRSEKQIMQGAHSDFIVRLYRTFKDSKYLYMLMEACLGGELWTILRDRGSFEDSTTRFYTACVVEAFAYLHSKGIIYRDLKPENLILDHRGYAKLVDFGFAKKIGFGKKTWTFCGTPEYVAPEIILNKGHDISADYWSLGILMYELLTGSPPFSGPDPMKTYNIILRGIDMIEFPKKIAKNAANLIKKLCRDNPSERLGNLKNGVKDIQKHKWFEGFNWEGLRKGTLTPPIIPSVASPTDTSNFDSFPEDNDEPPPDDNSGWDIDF
# [45] = molecular target: cGMP-dependent protein kinase 1 (Homo sapiens) (UniProt Q13976); details: at 1 µM
# [46] = molecular target: cGMP-dependent protein kinase 2 (Homo sapiens) (UniProt Q13237); details: at 0.1 µM
# [47] = molecular target: cGMP-dependent protein kinase 2 (Homo sapiens) (UniProt Q13237); details: at 1 µM
# [48] = molecular target: cAMP-dependent protein kinase catalytic subunit PRKX (Homo sapiens) (UniProt P51817); details: at 0.1 µM
# Chain of cAMP-dependent protein kinase catalytic subunit PRKX (Homo sapiens) (P51817 whole entry): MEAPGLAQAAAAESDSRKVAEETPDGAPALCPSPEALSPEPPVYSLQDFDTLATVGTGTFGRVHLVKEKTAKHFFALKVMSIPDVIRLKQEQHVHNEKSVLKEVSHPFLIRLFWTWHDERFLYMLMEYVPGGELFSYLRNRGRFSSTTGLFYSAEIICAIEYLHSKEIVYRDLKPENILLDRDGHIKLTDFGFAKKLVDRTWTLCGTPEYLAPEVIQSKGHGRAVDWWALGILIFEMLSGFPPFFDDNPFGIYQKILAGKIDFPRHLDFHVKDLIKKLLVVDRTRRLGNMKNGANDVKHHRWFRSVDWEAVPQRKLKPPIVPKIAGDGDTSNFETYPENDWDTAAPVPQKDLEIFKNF
# [49] = molecular target: cAMP-dependent protein kinase catalytic subunit PRKX (Homo sapiens) (UniProt P51817); details: at 1 µM
# [50] = molecular target: Rho-associated protein kinase 1 (Homo sapiens) (UniProt Q13464); details: at 0.1 µM
# [51] = molecular target: Rho-associated protein kinase 1 (Homo sapiens) (UniProt Q13464); details: at 1 µM
# [52] = molecular target: Rho-associated protein kinase 2 (Homo sapiens) (UniProt O75116); details: at 0.1 µM
# [53] = molecular target: Rho-associated protein kinase 2 (Homo sapiens) (UniProt O75116); details: at 1 µM
# [54] = molecular target: Ribosomal protein S6 kinase alpha-1 (Homo sapiens) (UniProt Q15418); details: at 0.1 µM
# [55] = molecular target: Ribosomal protein S6 kinase alpha-1 (Homo sapiens) (UniProt Q15418); details: at 1 µM
structure (smiles),measurement,setting,value
CNC(=O)Oc1cc(C)c(/C=C/c2cncc(C(=O)NC)c2)c(C)c1,inhibition,[1],1.66%
same,inhibition,[2],1.83%
same,inhibition,[3],0.76%
same,inhibition,[4],1.15%
same,inhibition,[5],1.57%
same,inhibition,[6],1.51%
same,inhibition,[7],2.38%
same,inhibition,[8],-2.05%
same,inhibition,[9],0.83%
same,inhibition,[10],-7.52%
same,inhibition,[11],0.96%
same,inhibition,[12],1.01%
same,inhibition,[13],0.52%
same,inhibition,[14],2.49%
same,inhibition,[15],-0.65%
same,inhibition,[16],2.76%
same,inhibition,[17],0.7%
same,inhibition,[18],5.41%
same,inhibition,[19],2.74%
same,inhibition,[20],2.7%
same,inhibition,[21],3.92%
same,inhibition,[22],1.8%
same,inhibition,[23],1.69%
same,inhibition,[24],0.7%
same,inhibition,[25],2.8%
same,inhibition,[26],-0.06%
same,inhibition,[27],0.33%
same,inhibition,[28],0.72%
same,inhibition,[29],3.06%
same,inhibition,[30],2.88%
same,inhibition,[31],5.84%
same,inhibition,[32],1.28%
same,inhibition,[33],3.8%
same,inhibition,[34],0.64%
same,inhibition,[35],-0.84%
same,inhibition,[36],1.05%
same,inhibition,[37],0.33%
same,inhibition,[38],1.91%
same,inhibition,[39],4.8%
same,inhibition,[40],3%
same,inhibition,[41],4.22%
same,inhibition,[42],2.02%
same,inhibition,[43],3.35%
same,inhibition,[44],3.13%
same,inhibition,[45],4.05%
same,inhibition,[46],3.07%
same,inhibition,[47],5.39%
same,inhibition,[48],1.78%
same,inhibition,[49],0.62%
same,inhibition,[50],0.86%
same,inhibition,[51],4.25%
same,inhibition,[52],1.43%
same,inhibition,[53],3.24%
same,inhibition,[54],2.03%
same,inhibition,[55],4.8%
